# Compounds with a hit are over-represented: about 9.2% of the library has one in this group of screens.
# FLuc counter = qHTS profiling assay for firefly luciferase inhibitor/activator using purifed enzyme and Km concentrations of substrates (counterscreen for miR-21 project) | AID 588342, 2011 | purified FLuc, Km substrates, luminescence inhibition | Potency, µM (series often up to 57.5 µM), usual class: inhibitors | Luciferin 4-monooxygenase (Photinus pyralis), P08659 | 6.9% of 360,000 active; also: nearly all actives have a fitted effect of over 55% in size
# Target sequence (P08659 whole entry, looked up): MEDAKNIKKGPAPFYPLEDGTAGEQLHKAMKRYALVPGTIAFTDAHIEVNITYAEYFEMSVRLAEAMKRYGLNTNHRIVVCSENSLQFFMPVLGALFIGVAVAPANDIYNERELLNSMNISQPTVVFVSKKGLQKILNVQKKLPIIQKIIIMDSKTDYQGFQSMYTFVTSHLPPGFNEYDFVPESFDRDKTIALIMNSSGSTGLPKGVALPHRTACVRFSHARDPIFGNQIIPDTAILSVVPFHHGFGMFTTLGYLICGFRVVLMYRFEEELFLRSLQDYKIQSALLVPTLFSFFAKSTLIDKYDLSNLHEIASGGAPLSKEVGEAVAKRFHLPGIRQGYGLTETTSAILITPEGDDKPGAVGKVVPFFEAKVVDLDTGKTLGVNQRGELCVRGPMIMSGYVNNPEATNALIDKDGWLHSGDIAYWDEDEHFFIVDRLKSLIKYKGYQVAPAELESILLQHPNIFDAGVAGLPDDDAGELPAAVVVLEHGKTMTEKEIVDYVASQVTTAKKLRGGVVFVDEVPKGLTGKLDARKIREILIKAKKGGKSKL
#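 Biochemical qHTS of compounds, final roughly 60 µM downward over six points, against 10 nM purified firefly luciferase using Km concentrations of substrates (10 uM D-luciferin, 10 uM ATP) in Tris acetate pH 7.5 buffer; luminescence output.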
# Rab9 prom act = qHTS Assay for Rab9 Promoter Activators; Huh7 Rab9 promoter-luciferase reporter, luminescence, 24 h; Potency, µM (top dose mostly 9.22 µM), hits mostly activators; 2.8% of 320,000 active; AID 485297, 2010; also: nearly all actives have a fitted effect of over 60% in size
#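 Using Huh7 cells stably transfected with Rab9 promoter–luciferase, compounds were incubated 24 h at 37 °C, 5% CO2; luciferase luminescence was read 10 min after reagent addition.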
# ELG1 repair inh = qHTS screen for small molecules that inhibit ELG1-dependent DNA repair in human embryonic kidney (HEK293T) cells expressing luciferase-tagged ELG1; HEK293T ELG1-luciferase reporter, luminescence, 16 h; DNA damage induced by 5-fluorouridine; Potency, µM (titrated, usually from 46.1 µM), most hits filed as inhibitors; 2.3% of 330,000 active; AID 504467, 2011; also: nearly all actives have a fitted effect of over 55% in size
#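 Overnight (16 hr) co-exposure of 2,000 cells/well to 5-fluorouridine and compound at 37 °C preceded detection. Luciferase was quantified via ONE-Glo luminescence; loss of signal denotes inhibition.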
# SMN2 splice enh = qHTS Assay for Enhancers of SMN2 Splice Variant Expression. HEK293 SMN2-luciferase splicing reporter, luminescence, 30-36 h. Potency, µM (titrated, usually from 46.1 µM), most hits filed as activators. 2.8% of 210,000 active. AID 1458, 2008; also: nearly all actives have a fitted effect of over 55% in size
#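 qHTS luciferase splicing reporter: luminescence rises when SMN2 exon 7 is included in transfected HEK293 cells. Compound exposure lasted 30-36 h at 37C, with 4.5 mM final sodium butyrate as control, followed by a ONE-Glo read.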
# ELG1 genotox = qHTS screen for small molecules that induce genotoxicity in human embryonic kidney (HEK293T) cells expressing luciferase-tagged ELG1. HEK293T ELG1-luciferase reporter, luminescence, 16 h. Potency, µM (top dose mostly 46 µM), most hits filed as activators. 1.3% of 330,000 active; also: nearly all actives have a fitted effect of over 60% in size
#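 16 hr compound incubation (37 °C, 5% CO2) of HEK293T cells carrying luciferase-tagged ELG1; luciferase then measured by ONE-Glo luminescence after 30 min at RT.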
# NPC1 promoter act = qHTS Assay for NPC1 Promoter Activators | 2.4% of 320,000 active | Huh7 NPC1 promoter luciferase reporter, 24 h | Potency, µM (top dose mostly 9.22 µM), most hits filed as activators; also: nearly all actives have a fitted effect of over 60% in size
#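 Huh7 reporter cells (NPC1 promoter driving luciferase) are dosed with compound for 24 h at 37 °C, 5% CO2; luciferase detection reagent is then added and luminescence measured after 10 min at ambient temperature.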
# Numbers stand for hits; i = inactive; ? = inconclusive; nt = not tested or not shown; ! = not confirmed by another sample; [ ] = another dose, or the depositor's remark. Calls follow the shape of the dose curve; as a rule, active = well fitted curve in the direction sought with a large enough effect; inconclusive = small, poorly fitted or top-dose-only effect, or another doubt; inactive = no such curve, though single readings can be large; an effect the other way counts as inactive or inconclusive.
SMILES,FLuc counter,Rab9 prom act,ELG1 repair inh,SMN2 splice enh,ELG1 genotox,NPC1 promoter act
CC(=O)c1ccc(NC(=O)c2cc(-c3ccc4c(c3)OCO4)on2)cc1,i,nt,nt,i,nt,nt
Cc1cn(-c2ccc(Br)cc2)[nH]c1=O,?,i,?,i,18.4µM,i
CCNc1ccc(Br)cc(C(=O)/C=C/c2ccc(Cl)cc2)c1=O,i,i,21µM,i,i,i
N#Cc1nc(-c2ccc(COc3ccc(Cl)cc3)o2)oc1N1CCCCC1,i,nt,nt,nt,nt,nt
Cc1ccc(-c2nc3nc(C)cc(N4CCN(c5cccc(C)c5)C(C)C4)n3n2)cc1 (stereo not given),8.5µM,nt,nt,i,nt,nt
Cc1cc([N+](=O)[O-])ccc1NC(=O)c1cc2ccccc2o1,?,2.5µM,?,nt,i,?
C=CCn1c(C)cc(C2=NNC(=NC(C)(C)C)SC2)c1C,0.34µM,?,?,i,0.58µM,?
COC(=O)c1sccc1-c1ccc(C(N)=O)o1,i,i,i,i,i,i
O=C(C1CCC(Cn2c(=O)c3sccc3n(Cc3ccccc3)c2=O)CC1)N1CCOCC1 (stereo not given),i,nt,nt,nt,nt,nt
COc1ccccc1CNC(=O)CN1C(=O)c2cccnc2Oc2ccccc21,i,nt,nt,i,nt,nt
CC(=O)N1CCN(C(=O)c2ccc3c(c2)OCCO3)CC1,i,i,i,nt,i,i
COCC(=O)N1CCC2(CC1)CCN(C(=O)Nc1cccc(C#N)c1)CC2,nt,nt,nt,i,nt,nt
COc1ccc(C(=O)Nc2ccccc2C(=O)OCc2cc(=O)n3nc(C4CC4)sc3n2)cc1,i,nt,nt,nt,nt,nt
Cc1ccc(-c2noc(C3CCN(C(=O)Nc4ccc(C#N)cc4)CC3)n2)o1,i,i,26µM,i,i,i
COc1cc(C=O)ccc1OCCCOc1ccc([N+](=O)[O-])cc1,i,i,i,i,i,i
O=C(O)c1c2c(nc3ccccc13)/C(=C/c1ccc(O)cc1)CCC2,19µM,i,i,i,i,i
C(=C\c1ccc2ccccc2n1)/c1ccccc1,0.076µM,0.5µM,?,nt,?,2.8µM
COc1ccc(-c2csc(NC(=O)C3=NN(c4ccccc4)C(=O)CC3)n2)cc1,7.6µM,i,?,i,i,i
Cc1ccc(N(C)C(=O)CCS(=O)(=O)c2cc3c(cc2Cl)NC(=O)CO3)cc1,1.69µM!,i,i,nt,i,i
COc1ccc(S(=O)(=O)Nc2cccc(-c3ccc(N4CCC(C)CC4)nn3)c2)cc1OC,0.426µM,nt,nt,nt,nt,nt
O=C(O)CC12CC3CC(C1)CC(n1ncc(N4CCC5(CC4)OCCO5)c(Cl)c1=O)(C3)C2,i,i,23µM,nt,i,i
Cc1cccc(C(=O)NC(=S)Nc2ccc(Cc3ccncc3)cc2)c1,?,i,i,i,i,i
CCN1CCN(C(=O)c2cc(COc3ccc(C(C)=O)cc3OC)on2)CC1,12µM,3.16µM,?,nt,?,2.24µM
O=C(Nc1ccc(Br)cc1)NC1CCCCCCC1,6.7µM,4µM,?,nt,?,2.2µM
CCOc1ccc(C(=O)CSc2nc3cc(C(=O)NC4CCCC4)ccc3c(=O)n2CC2CCCO2)cc1 (stereo not given),i,nt,nt,nt,nt,nt
SMILES,FLuc counter,Rab9 prom act,ELG1 repair inh,SMN2 splice enh,ELG1 genotox,NPC1 promoter act
COc1ccc(OC)c(C=Nc2ccccc2-c2nc3ccccc3[nH]2)c1,4.8µM,?,?,13µM,?,?
COc1ccc(C(=O)NCCc2c[nH]c3ccccc23)cc1,9.5µM,1.6µM,?,nt,9.2µM,2.8µM
COc1cccc(NC(=O)CN(C)C(=O)c2ccc(S(=O)(=O)Nc3ccccc3F)cc2)c1,i,i,i,nt,i,i
CC(C)c1nn2c(=O)cc(COC(=O)c3ccccc3NC(=O)COc3ccccc3)nc2s1,21µM,nt,nt,nt,nt,nt
COc1ccc(/C=C(\C#N)C(=O)N=CN(C)C)cc1,13µM,i,?,i,i,i
Cc1occc1C(=O)N/N=C/c1ccc(N(C)C)cc1,1.2µM,0.112µM,?,nt,?,0.316µM
O=C(COC(=O)c1ccc(-c2nnc(-c3ccccc3)o2)cc1)c1ccccc1,i,0.562µM,?,2.82µM,?,0.562µM
COc1ccccc1N1CCN(C(=O)CSc2n[nH]c(-c3ccccc3)n2)CC1,i,nt,nt,nt,nt,nt
Cc1ccc(NC(=O)Cn2cccc2)c(Br)c1,i,i,?,i,i,i
